The nature of the assay: NCI Yeast Anticancer Drug Screen. Data for the rad52 strain (AID 147).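 Note: 0% = growth of vehicle-treated control cultures.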 To be noted: S. cerevisiae rad52 mutant growth inhibition, active compounds read high. As for the experimental part: Growth inhibition of yeast strains with defined genetic alterations is measured as a screen for potential anti-cancer activity. Selected strains with alterations in DNA damage repair or cell cycle control were exposed to compounds and growth inhibition was measured relative to vehicle treated controls. The strain used in this assay is rad52

Molecules are shown by their SMILES. Compounds without any hit were thinned out: in the full panel of roughly 79,000, 15% have a hit. A number with no mark means an inactive call. The source made the active and inactive calls. Cut-off read from the data, not from the text of the source: active = growth inhibition above about 70%; inactive = the rest.

Take `[Pt].c1ccc(P(CCP(c2ccccc2)c2ccccc2)CCP(c2ccccc2)c2ccccc2)cc1`: the growth inhibition was -15% (at 1.2 µM); 2% (at 3.7 µM); 7% (at 11.0 µM); 89% (active) (at 33.0 µM); 84% (active) (at 100.0 µM).
As for `CC(=O)OCC1OC(O[C@H]2C=C[C@@H](C(=O)OCc3ccccc3)n3c(=O)n(-c4ccccc4)c(=O)n32)C(OC(C)=O)C(OC(C)=O)C1OC(C)=O` (stereo not given in full), the growth inhibition runs as follows: (at 1.2 µM) 22%; (at 3.7 µM) 24%; (at 11.0 µM) 14%; (at 33.0 µM) 63%; (at 100.0 µM) 77% (active).
Consider `CCN(CC)CC(O)c1cc(-c2ccc(Cl)cc2)nc2c(-c3ccccc3)cccc12` (stereo not given), for which the growth inhibition (at 1.2 µM) is -1%; the growth inhibition (at 3.7 µM) is -1%; the growth inhibition (at 11.0 µM) was 98% (active); the growth inhibition (at 33.0 µM) is 98% (active); the growth inhibition (at 100.0 µM) was 93% (active).
As for `CCOC(=O)CNC(=O)c1[nH]cnc1/N=N/N(C)C`, the growth inhibition was -12% (at 1.2 µM); -11% (at 3.7 µM); -12% (at 11.0 µM); 6% (at 33.0 µM); 98% (active) (at 100.0 µM).
Regarding `Cc1ccccc1NC(=O)Cc1csc(N/N=C2\NC(=O)/C(=C/c3cccc([N+](=O)[O-])c3)S2)n1`, the growth inhibition was 2% (at 1.2 µM); 5% (at 3.7 µM); 13% (at 11.0 µM); 24% (at 33.0 µM); 49% (at 100.0 µM).
For `S=c1[nH]nc(-c2ccc(Cl)cc2)s1` the same measures were 16%, 7%, 23%, 93% (active) and 97% (active).
For `Cc1ccc(CNc2ccc(Br)cc2)cc1`, in that order: 5%, 7%, 18%, 66% and 88% (active).
On to `CCCCC1=NNC(=O)C1`, for which the growth inhibition is, setting by setting: (at 1.2 µM) 2%; (at 3.7 µM) 4%; (at 11.0 µM) 0%; (at 33.0 µM) 7%; (at 100.0 µM) 15%.

The values above are taken from PubChem BioAssay (NCI).
